Data on 12 compounds can be found in PubChem BioAssay (NCATS).

The target of this test is Calcium and integrin-binding protein 1 (Homo sapiens) (UniProt Q99828). The test is described as follows: Primary qHTS for Identification of Calcium Integrin Binding Protein 1 (CIB1) Competitor (AID 1508620).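 Also: GST tagged CIB1 binding a fluorescein labelled alphaIIb integrin peptide tracer; top concentration of the series differs between compounds.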 The conditions noted are these: CIB1-GST / FITC-alphaIIb peptide fluorescence polarization; series mostly up to 114 µM. The procedure, abridged:
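Fluorescence polarization competition: CIB1-GST (1 uM final) preincubated with compound 15 min at room temperature, then FITC-labeled alphaIIb peptide (100 nM final) added for another 15 min. Polarization read at Ex 480/Em 540.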

Each structure is given as a SMILES string. Results filed as inconclusive are left out. Where a call stands in place of a potency, no number is given. Values without a mark were called inactive. Calls of active or inactive are those of the source. Calls follow the shape of the dose curve; as a rule, active = well fitted inhibition curve with a large enough effect; inconclusive = small, poorly fitted or top-dose-only effect; inactive = flat fitted curve, though single readings scatter.

Calcium and integrin-binding protein 1 (Homo sapiens), sequence (Q99828 whole entry, looked up): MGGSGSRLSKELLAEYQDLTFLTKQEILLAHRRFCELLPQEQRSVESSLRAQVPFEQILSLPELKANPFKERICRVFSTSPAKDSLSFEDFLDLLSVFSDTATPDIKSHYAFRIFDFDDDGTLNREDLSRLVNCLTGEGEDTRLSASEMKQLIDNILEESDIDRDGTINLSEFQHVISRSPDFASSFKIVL

On to `O=S(=O)(c1ccc(S(=O)(=O)n2cnc3ccccc32)cc1)N1CCCCCC1`, for which the Potency entry was “inactive”.
Same read-out and setting: the result for `CN=C(N)NCCCCC/C=C(/C)CC(C)C1OC(=O)C(C)C(O)/C=C/C(C)C(O)CC(O)C(C)C(O)CCC(C)C(O)CC2(O)OC(CC(OC(=O)CC(=O)O)CC(O)CC(O)C(C)C(O)/C(C)=C/CCC1C)CC(O)C2O` (configuration not stated) reads “inactive”.
Turning to `Nc1ncnc2c([C@@H]3N[C@H](CO)[C@@H](O)[C@H]3O)c[nH]c12`, the Potency entry is “inactive”.
The same measure, in the same setting: the result for `CC(C)CC(=O)O[C@@H]1OC=C(CO[C@@H]2O[C@H](CO)[C@@H](O)[C@H](O)[C@H]2O)[C@H]2[C@@H]3O[C@H]3[C@@](O)(CO)[C@@H]12` reads “inactive”; that for `Cc1cc(C(=O)N2CCCCc3ccccc32)ccc1CNC(=O)N1CCC[C@H]1C(=O)N(C)C`, “inactive”.
Take `Cn1cc(-c2ccc3nnc(Sc4ccc5nn(C)cc5c4)n3n2)cn1`: the Potency entry is “inactive”.
On the same count and under the same terms, the result for `C=C(C)C1CCC2(C(=O)O[C@@H]3O[C@H](CO[C@@H]4O[C@H](CO)[C@@H](O)[C@H](O)[C@H]4O)[C@@H](O)[C@H](O[C@@H]4O[C@@H](C)[C@H](O)[C@@H](O)[C@H]4O)[C@H]3O)CCC3(C(=O)O)C(CCC4C5(C)CCC(O)C(C)(C)C5CCC43C)C12` (some centres not stated) reads “inactive”.
On the same count and under the same terms, the result for `Cn1c(=O)n(-c2ccc(C(C)(C)C#N)cc2)c2c3cc(C#Cc4cccnc4)ccc3ncc21` reads “inactive”.
Same read-out and setting: the result for `O=C(c1cn(Cc2cncn2Cc2ccc(Br)cc2)cc1-c1cccc2ccccc12)N1CCOCC1` reads “inactive”.
In the case of `C[C@@H]1O[C@@H](O[C@H]2[C@H](OC(=O)[C@]34CCC(C)(C)C[C@H]3C3=CCC5[C@@]6(C)C[C@H](O)[C@H](O[C@@H]7O[C@H](CO)[C@@H](O)[C@H](O)[C@H]7O)[C@@](C)(CO)C6[C@H](O)C[C@@]5(C)[C@]3(C)C[C@H]4O)OC[C@H](O)[C@@H]2O)[C@H](O)[C@H](O)[C@H]1O[C@@H]1OC[C@@H](O)[C@H](O[C@H]2OC[C@](O)(CO)[C@H]2O)[C@H]1O` (some centres not stated), the activity change, negative = inhibition is 3.47% [at 12.4 µM].
On to `CC[C@H](C)[C@H](NC(=O)[C@H]([C@@H](C)CC)N(C)C(C)=O)C(=O)N[C@H](C(=O)N[C@@H](CC(C)C)C(=O)[C@@]1(C)CO1)[C@@H](C)O`, for which the Potency result was “inactive”.
In the case of `C=C1C(=O)O[C@@H]2[C@H]1CCC(C)=C1CCC(=O)O[C@]12C`, the Potency result is “inactive”.
